We go through one compound from PubChem BioAssay (NCATS).

The nature of assay [1]: AP1 Signaling Pathway (AID 357; active = well fitted curve in either direction with a large enough effect, not every such curve was filed as active;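 also: ME-180 reporter cells stimulated with EGF at its EC50 level; % is scaled to controls: 0 for no effect and ±100 for the full control effect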). The conditions noted are these: ME-180 (cervical carcinoma) AP-1-bla reporter, EGF-induced, beta-lactamase ratio, 5 h. The method in brief:
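Titration-series screen for positive or negative modulators of EC50 EGF-induced signaling in ME-180 cells carrying an AP-1-driven beta-lactamase reporter. After 5 hours at 37 degrees Celsius, CCF4 460nm/530nm emission ratio gave %Activity; AC50 values derived.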

The target of assay [2] is Cytochrome P450 1A2 (Homo sapiens) (UniProt P05177). The experiment in a line: p450-cyp1a2 (AID 410; calls by dose curve; also: potency is read from the fitted curve at half-maximal effect;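 as to activity change, negative = inhibition: -100% = full effect of reference inhibitor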). The conditions noted are these: recombinant CYP1A2, luciferin-ME demethylation, luminescence; series mostly up to 57 µM. The method in brief: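 Read-out is luminescence from luciferin produced by CYP1A2 demethylation of Luciferin-ME (100uM, at Km). Detection reagent stopped the 60 min NADPH-dependent reaction; signals were normalized to 57 uM furafylline.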

Assay [3] can be described thus: NFAT Signaling Pathway (AID 444; active = well fitted curve in either direction with a large enough effect, not every such curve was filed as active;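 also: carbachol stimulus at about its EC50 of 1 µM final; % is scaled to controls: 0 for no effect and ±100 for the full control effect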). The conditions noted are these: Jurkat NFAT-bla M1, carbachol, beta-lactamase ratio, 5 h; at 38 µM (top of the series). In short, it runs like this:
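Read-out: CCF4 FRET ratio (460 nm/530 nm) after 1 h RT dye loading, used for %activity and AC50 from titration series. Cells: Jurkat NFAT-β-lactamase/M1 line, treated with compound plus 1 uM carbachol for 5 h, 37 °C.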

For assay [4], the target named is Glucocorticoid receptor (Homo sapiens) (UniProt P04150). The experiment in a line: GR-GFP Redistribution (AID 450;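 active = compounds whose dose series gives a full or clear partial fitted curve of increased nuclear translocation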; also: potency is read from the fitted curve at half-maximal effect). The conditions noted are these: U2OS GR-GFP nuclear translocation, laser cytometry, 2 h.
The target is the same in assay [5]. The experiment in a line: GR-EFC Redistribution (AID 451; calls by dose curve; also: potency is read from the fitted curve at half-maximal effect). The conditions noted are these: CHO-K1 GR-EFC translocation, beta-gal luminescence, 2 h. In short, it runs like this: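 Translocation of GR-ED fusion to nuclear EA restores b-gal, read by luminescence after 1 h room-temperature detection. Engineered CHO-K1 biosensor cells, 1,000/well, exposed 2 h at 37 C to titrations up to 46 uM final.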

Assay [6] has as its target Mitogen-activated protein kinase 10 (Mus musculus) (UniProt Q61831). The experiment in a line: JNK3 AlphaScreen Assay (AID 530; active = well fitted curve in either direction with a large enough effect, not every such curve was filed as active;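 also: kinase came from lysate of stimulated human HepG2 cells; signal reports phosphorylation of biotinylated GST-cJun 1-79 at Ser73 with 10 µM ATP; % is scaled to controls: 0 for no effect and ±100 for the full control effect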). The conditions noted are these: JNK3 lysate, c-Jun phosphorylation; series mostly up to 57.1 µM. In short, it runs like this:
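Kinase buffer: 20 mM Tris-HCl pH 7.6, 10 mM MgCl2, 1 mM DTT, 0.1 mM Na3VO4, 0.01% Tween-20; ATP 10 uM. Substrate biotin-GST-cJun(1-79), enzyme from activated HepG2 lysates. Detection by Ser73 phospho-antibody AlphaScreen.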
(In general: Bead proximity is the source of the signal in Alpha formats.)

Assay [7] has as its target 3',5'-cyclic-AMP phosphodiesterase 4B (Homo sapiens) (UniProt Q07343). The experiment in a line: qHTS Assay for Inhibitors of PDE-IV (AID 607; active = well fitted activation curve with a large enough effect in the main read-out, with a control signal flat, not every such curve was filed as active; also: % of control where 0% means no effect). The conditions noted are these: HEK293 ACTOne CNG channel cells, membrane potential fluorescence; series mostly up to 22.9 µM. In short, it runs like this:
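Cell-based read-out of cAMP via a modified cyclic nucleotide-gated channel and membrane potential dye (535/590 nm) in HEK293 cells expressing PDE4 endogenously. Compounds tested up to 22.9 uM final; 100 uM RO 20-1724 reference.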

Assay [8] has as its target Guanine nucleotide-binding protein G(i) subunit alpha-1 (Homo sapiens) (UniProt P63096). The experiment in a line: qHTS Assay for Inhibitors of RGS12 GoLoco Motif Activity (Green Fluorophore) (AID 879).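 Also: 0% = labeled peptide with Gαi1 and full inhibition = labeled peptide alone without protein; negative values mean loss of peptide binding seen as reduced polarization.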 The conditions noted are these: Galphai1/FITC-RGS12 GoLoco peptide, fluorescence polarization; series mostly up to 57.1 µM. The method in brief:
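A drop in FITC polarization marked displacement of the FITC-tagged RGS12 GoLoco peptide (10 nM) from Gαi1 (50 nM). Compounds were incubated 10 min at room temperature in Tris pH 7.5 buffer containing 150 mM NaCl, 0.1 mM GDP and 0.05% NP40; unlabeled peptide titration served as control.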
(Quantitative high-throughput screening tests each substance at several concentrations.)

The target in assay [9] is Cytochrome P450 3A4 (Homo sapiens) (UniProt P08684). The experiment in a line: qHTS Assay for Activators of Cytochrome P450 3A4 (AID 885). Also: nearly all actives have a fitted effect of over 65% in size. The conditions noted are these: recombinant CYP3A4, Luciferin-PPXE luminescence, 60 min; series mostly up to 57.1 µM. In short, it runs like this:
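Luminescent readout of luciferin formed from 25 uM Luciferin-PPXE (KM level) by 20 nM CYP3A4 in 200 mM KPO4, with 60 min NADPH-driven reaction at room temperature after 10 min compound exposure. Ketoconazole (57 uM) defined 100% inhibition.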

Assay [10] addresses Cytochrome P450 2D6 (Homo sapiens) (UniProt P10635). The experiment in a line: qHTS Assay for Inhibitors and Substrates of Cytochrome P450 2D6 (AID 891). Also: nearly all actives have a fitted effect of over 60% in size. Also: potency is read from the fitted curve at half-maximal effect. The conditions noted are these: recombinant CYP2D6, luciferin-ME EGE luminescence; series mostly up to 57.1 µM. In short, it runs like this:
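Luminescent read-out of luciferin formed by 5 nM human CYP2D6 demethylating 30 uM Luciferin-ME EGE (Km level) over 60 min at room temperature after NADPH regeneration addition. Data normalized to full inhibition by 1.43 uM quinidine.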

Assay [11] addresses Cytochrome P450 2C19 (Homo sapiens) (UniProt P33261). The experiment in a line: qHTS Assay for Inhibitors and Substrates of Cytochrome P450 2C19 (AID 899). Also: nearly all actives have a fitted effect of over 60% in size. Also: potency is read from the fitted curve at half-maximal effect. The conditions noted are these: recombinant CYP2C19, luciferin-H EGE luminescence; series mostly up to 57.1 µM. In short, it runs like this: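 5nM enzyme + 10uM Luciferin-H EGE (=KM), 50mM KPO4; cpd pin-transferred, 10 min 37C; NADPH regen, 60 min 37C; stopped w/ luciferin detection reagent, 20 min; luminescence. Normalized to 57uM ketoconazole (AC100).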

Assay [12] is described as follows: Confirmation and Secondary Assay for Modulators of Hemoglobin Beta Chain Splicing at IVS2 654 locus (AID 910).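 Also: HeLa cells stably carrying EGFP split by mutant beta-globin IVS2-654 intron; per-well total GFP intensity by laser scanning cytometry after 2-day treatment; % of control where 0% means no effect.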 The conditions noted are these: HeLa EGFP-654 splicing reporter, GFP fluorescence, 48 h; series mostly up to 46.1 µM. In short, it runs like this:
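Readout: per-well total peak green fluorescence (488 nm ex, 500–520 nm em) from objects 5–250 µm, reflecting correct splicing of an EGFP-654 reporter. Compounds were applied for 2 days at 37 °C to overnight-plated HeLa EGFP-654 cells; controls were DMSO and 500 nM IVS2-654 PNA.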

Assay [13] can be described thus: qHTS Assay for Identification of Small Molecule Agonists for Thrombopoietin (TPO) Signaling Pathway (AID 917). Also: % is scaled to controls: 0 for no effect and ±100 for the full control effect. The conditions noted are these: TPO signaling pathway reporter cells, agonist qHTS, stimulated with TPO at its EC50; series mostly up to 38.5 µM. The method in brief: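 Luciferase reporter (Glycoprotein IIb promoter) in IL-3-deprived Ba/F3 cells carrying human TPO receptor; compounds co-added with 26 pM TPO, incubated 24 h, 37 C. Steadylite luminescence measured after 10 min.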

The nature of assay [14]: Confirmation and Secondary Assay for Modulators of Hemoglobin Beta Chain Splicing at IVS2 705 locus (AID 930).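 Also: HeLa cells stably expressing the EGFP-705 splicing reporter; GFP fluorescence per well restored by corrected splicing of the IVS2-705 intron in EGFP; % of control where 0% means no effect.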 The conditions noted are these: HeLa EGFP-705 splicing reporter, GFP fluorescence, 48 h; series mostly up to 46.1 µM. The method in brief: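 Stable HeLa line with EGFP disrupted by mutant beta-globin intron 2 (705). Overnight attachment, then 2 days of compound at 37C, 5% CO2. Signal: peak GFP intensity summed over objects 5-250 µm.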

The target in assay [15] is Pyruvate kinase (Leishmania mexicana) (UniProt Q27686). The experiment in a line: qHTS Validation Assay for Inhibitors of Leishmania Mexicana Pyruvate Kinase (AID 945).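 Also: 0% = DMSO only neutral control wells.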 The conditions noted are these: purified L. mexicana pyruvate kinase, enzyme activity, E451W mutant enzyme; series mostly up to 57.5 µM. The method in brief: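 Mutant LmPYK (E451W), 0.2 nM, plus 0.5 mM PEP and 0.1 mM ADP in 50 mM imidazole pH 7.2 containing 0.01% Tween 20 and 0.05% BSA. Incubated 1 h at room temperature; luminescence via PKLight, normalized to DMSO.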

The target of assay [16] is Alpha-galactosidase A (Homo sapiens) (UniProt P06280). The experiment in a line: Counterscreen for Glucocerebrosidase Inhibitors: qHTS Assay for Human alpha-Galactosidase at pH 4.5 (AID 992). Also: 0% is about no effect. The conditions noted are these: purified enzyme, fluorogenic substrate; series mostly up to 76.9 µM. The method in brief: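 Fluorogenic 1536-well qHTS at pH 4.5 (citrate, Tween-20): 2 nM enzyme, 80 uM 4-MU-alpha-galactoside, 20 min room temperature, NaOH/glycine stop. Titration 0.7 nM to 77 uM, data normalized to no-enzyme and full-activity controls, Hill-fitted AC50.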

Assay [17] concerns the target alpha-glucosidase (Oryza sativa, rice) (UniProt Q653V4). The experiment in a line: Counterscreen for Glucocerebrosidase Inhibitors: qHTS Assay for Rice alpha-Glucosidase at pH 5.0 (AID 997).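 Also: 0% = full activity with enzyme and -100% = basal without enzyme.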 The conditions noted are these: rice alpha-glucosidase enzyme activity; series mostly up to 76.9 µM. In short, it runs like this:
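Endpoint fluorogenic assay at pH 5.0: compounds (0.7 nM to 77 uM) titrated against 4 nM rice enzyme and 400 uM 4-MU-alpha-glucoside for 20 min at room temperature; NaOH/glycine stop, read ex 365/em 440 nm, Hill-fitted AC50.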
For orientation: A counterscreen serves to expose hits that act by an unwanted route or on another target.

Assay [18] can be described thus: qHTS Assay for Lipid Storage Modulators (AID 1519; calls by dose curve). The conditions noted are these: Drosophila S3 cells, BODIPY lipid droplet/cell ratio, laser cytometry, cells loaded with oleic acid. In short, it runs like this:
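Cells seeded at 5,000 per well were treated with compounds over a concentration series and loaded with oleic acid (400 uM, as added). Lipid droplet fluorescence (488 nm excitation, 500-530 nm channel) was read by laser-scanning cytometry and normalized to 20 uM Triacsin C.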

In assay [19] the test system is Zika virus NS2B-NS3 protease. The experiment in a line: Primary screen GU AMC qHTS for Zika virus inhibitors (AID 1347154).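 Also: 0% = no-inhibitor control and -100% = no-enzyme control; nearly all actives have a fitted effect of over 70% in size.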 The conditions noted are these: Zika NS2B-NS3 unlinked protease, AMC fluorogenic substrate; series mostly up to 54.1 µM. The method in brief: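 Fluorogenic AMC-substrate cleavage by noncovalent NS2B-NS3 protease complex (25 nM, pH 8.0 Tris buffer with Tween 20) followed for 15 minutes at room temperature (~20% conversion). Percent inhibition from ex340/em450 signal change, fitted by 4-parameter Hill equation.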

Assay [20] is described as follows: Primary qHTS for small molecule stabilizers of the endoplasmic reticulum resident proteome: Secreted ER Calcium Modulated Protein (SERCaMP) assay (AID 1508630). Also: % is scaled to controls: 0 for no effect and ±100 for the full control effect. The conditions noted are these: SH-SY5Y GLuc-SERCaMP (Gaussia luciferase released on ER calcium loss) secretion, thapsigargin, luminescence; series mostly up to 38.4 µM. In short, it runs like this: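 The SH-SY5Y reporter protocol was run at 3 concentrations up to 38.3 uM (primary) or 11 concentrations (follow-up): 16 h compound, 100 nM thapsigargin for 4 h, then extracellular luciferase luminescence.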

Several values for one entry are separate records, joined by “and”; a condition that tells them apart may be missing. Identical values can stand only once. Results filed as inconclusive are left out. Some structures have more than one record in an assay (separate samples or runs), and their calls can disagree. Activity calls are given as the source filed them. Unless noted, calls follow the shape of the dose curve; as a rule, active = well fitted curve in the direction sought with a large enough effect; inconclusive = small, poorly fitted or top-dose-only effect, or another doubt; inactive = no such curve, though single readings can be large; an effect the other way counts as inactive or inconclusive. Some results are limits rather than exact numbers.

Chain of Cytochrome P450 2D6 (Homo sapiens) (P10635 whole entry, looked up): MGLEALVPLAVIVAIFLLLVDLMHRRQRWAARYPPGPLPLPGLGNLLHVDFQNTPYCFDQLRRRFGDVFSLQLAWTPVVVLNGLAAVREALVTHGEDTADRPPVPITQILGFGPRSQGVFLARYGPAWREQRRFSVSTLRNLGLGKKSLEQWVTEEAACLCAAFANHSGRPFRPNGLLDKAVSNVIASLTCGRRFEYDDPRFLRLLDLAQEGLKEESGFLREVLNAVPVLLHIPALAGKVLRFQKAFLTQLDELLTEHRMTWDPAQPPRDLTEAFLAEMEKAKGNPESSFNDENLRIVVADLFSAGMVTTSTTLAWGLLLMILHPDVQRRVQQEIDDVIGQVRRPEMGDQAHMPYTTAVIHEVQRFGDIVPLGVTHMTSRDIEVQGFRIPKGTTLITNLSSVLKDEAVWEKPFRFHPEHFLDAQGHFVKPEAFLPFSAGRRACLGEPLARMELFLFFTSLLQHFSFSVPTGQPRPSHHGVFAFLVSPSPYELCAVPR
Chain of 3',5'-cyclic-AMP phosphodiesterase 4B (Homo sapiens) (Q07343 whole entry, looked up): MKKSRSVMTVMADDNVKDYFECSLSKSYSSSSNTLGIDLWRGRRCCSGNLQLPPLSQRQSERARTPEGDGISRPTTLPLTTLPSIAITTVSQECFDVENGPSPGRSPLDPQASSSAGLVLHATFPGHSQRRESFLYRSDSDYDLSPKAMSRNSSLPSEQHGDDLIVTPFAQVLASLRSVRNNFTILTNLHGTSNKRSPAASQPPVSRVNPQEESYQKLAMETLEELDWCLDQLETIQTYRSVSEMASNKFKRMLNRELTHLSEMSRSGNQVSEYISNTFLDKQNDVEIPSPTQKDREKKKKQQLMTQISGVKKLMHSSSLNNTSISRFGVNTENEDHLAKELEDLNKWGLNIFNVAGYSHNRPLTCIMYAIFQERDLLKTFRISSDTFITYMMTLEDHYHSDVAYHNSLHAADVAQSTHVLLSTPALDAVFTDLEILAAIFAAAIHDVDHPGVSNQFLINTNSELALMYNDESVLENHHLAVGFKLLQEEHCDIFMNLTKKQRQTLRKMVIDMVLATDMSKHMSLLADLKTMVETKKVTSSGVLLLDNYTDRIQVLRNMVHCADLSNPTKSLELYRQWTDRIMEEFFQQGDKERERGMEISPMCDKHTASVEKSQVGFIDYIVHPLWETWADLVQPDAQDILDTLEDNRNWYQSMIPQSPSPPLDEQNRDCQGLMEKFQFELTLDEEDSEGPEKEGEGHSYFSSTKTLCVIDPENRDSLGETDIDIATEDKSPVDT
Chain of Cytochrome P450 1A2 (Homo sapiens) (P05177 whole entry, looked up): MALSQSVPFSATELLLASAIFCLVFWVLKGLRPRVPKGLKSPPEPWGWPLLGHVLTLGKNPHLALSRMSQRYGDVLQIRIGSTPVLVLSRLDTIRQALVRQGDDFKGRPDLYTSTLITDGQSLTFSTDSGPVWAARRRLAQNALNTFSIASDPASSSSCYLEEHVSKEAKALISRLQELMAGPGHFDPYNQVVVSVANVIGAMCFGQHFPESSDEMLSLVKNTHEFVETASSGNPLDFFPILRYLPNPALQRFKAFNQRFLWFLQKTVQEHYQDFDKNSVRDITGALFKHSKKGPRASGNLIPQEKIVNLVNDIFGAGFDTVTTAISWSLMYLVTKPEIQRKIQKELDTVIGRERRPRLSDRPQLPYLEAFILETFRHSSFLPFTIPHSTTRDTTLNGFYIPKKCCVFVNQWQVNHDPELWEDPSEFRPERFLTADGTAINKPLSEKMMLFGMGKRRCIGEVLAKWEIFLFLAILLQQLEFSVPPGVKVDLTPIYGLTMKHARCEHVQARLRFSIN
Chain of Cytochrome P450 3A4 (Homo sapiens) (P08684 whole entry, looked up): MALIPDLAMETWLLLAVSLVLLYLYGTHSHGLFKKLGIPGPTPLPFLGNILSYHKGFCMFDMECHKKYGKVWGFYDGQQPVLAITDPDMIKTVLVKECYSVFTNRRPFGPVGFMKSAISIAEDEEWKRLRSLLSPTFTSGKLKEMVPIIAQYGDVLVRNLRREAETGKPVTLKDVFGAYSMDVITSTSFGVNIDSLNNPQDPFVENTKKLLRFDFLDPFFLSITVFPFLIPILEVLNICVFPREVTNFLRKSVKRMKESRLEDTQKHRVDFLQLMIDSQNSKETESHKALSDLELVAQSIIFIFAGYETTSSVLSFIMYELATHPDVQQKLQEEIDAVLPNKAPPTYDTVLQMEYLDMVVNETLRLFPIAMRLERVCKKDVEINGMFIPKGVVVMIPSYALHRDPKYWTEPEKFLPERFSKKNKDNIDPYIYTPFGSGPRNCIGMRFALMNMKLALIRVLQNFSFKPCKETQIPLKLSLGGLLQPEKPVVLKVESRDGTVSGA
Chain of Glucocorticoid receptor (Homo sapiens) (P04150 whole entry, looked up, the tested form may be a part): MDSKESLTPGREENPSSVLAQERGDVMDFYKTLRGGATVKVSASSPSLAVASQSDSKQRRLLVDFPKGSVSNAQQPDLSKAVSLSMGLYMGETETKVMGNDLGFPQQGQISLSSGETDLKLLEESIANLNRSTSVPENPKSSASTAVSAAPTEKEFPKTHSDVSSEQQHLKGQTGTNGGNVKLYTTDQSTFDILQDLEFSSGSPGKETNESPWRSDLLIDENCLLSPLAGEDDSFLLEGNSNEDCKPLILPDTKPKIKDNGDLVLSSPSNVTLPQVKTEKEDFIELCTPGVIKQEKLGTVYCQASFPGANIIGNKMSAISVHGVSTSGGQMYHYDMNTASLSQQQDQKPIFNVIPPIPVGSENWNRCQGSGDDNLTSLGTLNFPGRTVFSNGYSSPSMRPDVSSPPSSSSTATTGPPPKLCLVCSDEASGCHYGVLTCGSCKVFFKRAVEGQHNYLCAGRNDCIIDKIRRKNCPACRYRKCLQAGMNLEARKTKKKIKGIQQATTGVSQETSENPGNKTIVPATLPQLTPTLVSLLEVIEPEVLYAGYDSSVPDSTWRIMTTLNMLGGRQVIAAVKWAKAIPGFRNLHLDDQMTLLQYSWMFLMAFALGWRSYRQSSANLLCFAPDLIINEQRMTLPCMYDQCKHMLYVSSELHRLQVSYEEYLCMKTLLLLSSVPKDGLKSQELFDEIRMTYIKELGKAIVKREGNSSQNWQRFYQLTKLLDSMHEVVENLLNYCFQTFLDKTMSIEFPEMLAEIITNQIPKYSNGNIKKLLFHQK
Chain of Cytochrome P450 2C19 (Homo sapiens) (P33261 whole entry, looked up): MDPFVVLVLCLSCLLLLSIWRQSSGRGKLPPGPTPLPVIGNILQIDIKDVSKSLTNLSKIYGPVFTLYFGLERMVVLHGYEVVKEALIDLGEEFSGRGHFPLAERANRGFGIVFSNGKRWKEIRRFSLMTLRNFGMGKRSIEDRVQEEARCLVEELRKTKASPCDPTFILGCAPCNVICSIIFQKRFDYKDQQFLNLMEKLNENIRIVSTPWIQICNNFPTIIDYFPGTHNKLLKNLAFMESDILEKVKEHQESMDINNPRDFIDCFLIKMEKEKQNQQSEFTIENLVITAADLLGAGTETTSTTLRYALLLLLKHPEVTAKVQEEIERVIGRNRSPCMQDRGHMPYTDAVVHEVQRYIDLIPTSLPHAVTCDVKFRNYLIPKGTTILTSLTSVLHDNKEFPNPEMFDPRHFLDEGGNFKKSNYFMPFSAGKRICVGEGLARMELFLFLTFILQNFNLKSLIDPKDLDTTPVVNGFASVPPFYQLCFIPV
Chain of Guanine nucleotide-binding protein G(i) subunit alpha-1 (Homo sapiens) (P63096 whole entry, looked up): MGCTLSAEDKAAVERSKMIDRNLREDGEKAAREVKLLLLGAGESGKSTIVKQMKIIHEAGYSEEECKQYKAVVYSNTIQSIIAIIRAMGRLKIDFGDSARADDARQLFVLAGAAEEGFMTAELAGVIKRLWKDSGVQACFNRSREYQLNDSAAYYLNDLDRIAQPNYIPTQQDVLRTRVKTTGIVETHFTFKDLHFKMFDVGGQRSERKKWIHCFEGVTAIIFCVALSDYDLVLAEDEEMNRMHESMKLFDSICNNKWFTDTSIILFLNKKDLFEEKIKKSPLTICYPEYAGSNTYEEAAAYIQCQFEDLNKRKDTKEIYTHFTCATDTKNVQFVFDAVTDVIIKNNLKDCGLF
Chain of Pyruvate kinase (Leishmania mexicana) (Q27686 2-499 E452W): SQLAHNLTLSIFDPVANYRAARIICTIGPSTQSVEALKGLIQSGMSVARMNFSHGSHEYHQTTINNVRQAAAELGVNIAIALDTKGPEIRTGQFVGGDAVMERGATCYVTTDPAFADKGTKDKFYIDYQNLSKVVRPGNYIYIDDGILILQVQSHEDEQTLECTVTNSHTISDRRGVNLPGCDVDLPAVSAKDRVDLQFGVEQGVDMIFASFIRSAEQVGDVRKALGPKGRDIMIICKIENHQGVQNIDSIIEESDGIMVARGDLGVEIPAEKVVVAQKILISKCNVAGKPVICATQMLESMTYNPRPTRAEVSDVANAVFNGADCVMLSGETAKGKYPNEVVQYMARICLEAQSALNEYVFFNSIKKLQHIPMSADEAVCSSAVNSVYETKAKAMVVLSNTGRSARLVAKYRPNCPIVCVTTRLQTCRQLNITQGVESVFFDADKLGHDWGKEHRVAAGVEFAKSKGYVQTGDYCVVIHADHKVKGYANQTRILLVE
Chain of Alpha-galactosidase A (Homo sapiens) (P06280 whole entry, looked up): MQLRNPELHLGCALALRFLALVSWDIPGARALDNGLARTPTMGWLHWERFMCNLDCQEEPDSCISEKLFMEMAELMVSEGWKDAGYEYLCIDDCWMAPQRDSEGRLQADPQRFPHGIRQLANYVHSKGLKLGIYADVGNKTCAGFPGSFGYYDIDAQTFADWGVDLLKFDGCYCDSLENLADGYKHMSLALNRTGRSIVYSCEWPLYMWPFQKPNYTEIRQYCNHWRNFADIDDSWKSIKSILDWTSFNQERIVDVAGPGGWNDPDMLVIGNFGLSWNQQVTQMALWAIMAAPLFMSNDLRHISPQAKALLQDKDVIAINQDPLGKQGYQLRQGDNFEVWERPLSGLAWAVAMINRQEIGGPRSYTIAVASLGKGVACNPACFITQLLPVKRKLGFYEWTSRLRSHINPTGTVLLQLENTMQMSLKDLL

On to `CC1=C(\C=C/C(C)=C/C=C\C(C)=C\C(=O)O)C(C)(C)CCC1`, for which the activity change, negative = inhibition in assay [1] (at 17.2 µM (top of the series)) is -3.06% (inactive) and -11.4% (inactive); in [1] (at 38 µM (top of the series)), -26.4% (inactive) and 3.96% (inactive); in assay [3], 4.1% (inactive); in assay [18] (at 25.7 µM (top of the series)), 0.599% (inactive) and 0.957% (inactive). In addition, the Potency entry in [2] was “inactive and 20 µM (active)”; in assay [4], > 46 µM (inactive) and > 20.6 µM (inactive); in [5] it was > 46 µM (inactive) and > 20.6 µM (inactive); in assay [10], “inactive and 2 µM (active)”; in [11] it was “inactive and 5.01 µM (active) and 12.6 µM (active)”. Further, the Potency result in assay [6], in assay [7], in assay [9], in [13], in assay [15] and in [19] was “inactive” throughout. Also, in assay [20], the Potency result was “inactive”. Also, the result in assay [8], in assay [12], in [14], in assay [16] and in assay [17] was inactive. The max response was -6.58% and 5.14% in assay [18] (measured here: cell count channel max response); -6.6% and 8.88% in [18] (measured here: lipid channel max response).
